Data from PubChem BioAssay.
Active and inactive are the calls of the source.

How the values were obtained:
Albumin (Bos taurus) = Albumin (Bos taurus) (UniProt P02769); assay: compounds binding labelled BSA control protein – biochemical, small-molecule microarray, Alexa647 label, 635/667 nm fluorescence, artefact control for SMM control protein annotation, profiling panel (AID 1118); conditions: BSA-A647 binding, fluorescence 635 nm, higher = more signal;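 also: score merges 667 nm emission intensity and signal-to-noise per printed compound spot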
[1] = probe aXIP binding to arrayed compounds – biochemical, NeuroSMM set, 635/667 nm fluorescence, primary screen (AID 1119); conditions: small-molecule microarray, higher = more signal, called active from +8 up or from −8 down;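 also: probe is the protein aXip251-270 applied at 1 µg/mL to compound-printed slides; binding of probe to printed compounds measured as 667 nm fluorescence plus signal to noise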
[2] = probe aNOTCH3 binding on compound microarray – biochemical, small-molecule microarray, 635/667 nm fluorescence, primary screen (AID 1120); conditions: higher = more signal;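 also: probe is a biotin-tagged antibody raised against NOTCH3 rather than NOTCH3 protein; score merges spot fluorescence near 667 nm with spot signal to noise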
[3] = probe aNOTCH2 binding on compound microarray – biochemical, small-molecule microarray, 635/667 nm fluorescence, primary screen (AID 1121); conditions: higher = more signal;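 also: score merges feature fluorescence read at 667 nm with its signal to noise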
[4] = target: Carbonic anhydrase 2 (Homo sapiens) (UniProt P00918); assay: compounds binding carbonic anhydrase 2 – biochemical, small-molecule microarray, Alexa647-labelled CAII, profiling panel (AID 1122); conditions: CAII-A647 binding fluorescence, higher = more signal
[5] = COS7 lysate on small-molecule microarray, probe aHis, 635 nm (AID 1123); conditions: COS7 cell lysate, fluorescence, higher = more signal;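 also: z-score combines 667nm fluorescence intensity with signal-to-noise per printed compound spot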
[6] = probe aLAP1 signal on lysate-treated microarray – cell lysate, small-molecule microarray, COS7 lysate, primary screen (AID 1124); conditions: probe aLAP1, fluorescence, higher = more signal;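 also: lysate comes from COS7 cells expressing LAP1 and is applied at 0.3 µg/mL; score merges spot fluorescence near 667 nm with signal-to-noise over triplicate slides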
Sam68 (KHDRBS1) = assay: compounds binding KHDRBS1 protein – biochemical, small-molecule microarray, 635 nm fluorescence, primary screen (AID 1125); conditions: higher = more signal;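 also: score merges 667 nm channel intensity with signal to noise over triplicate slides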
[7] = test system: Chordin-like protein 2 (CHRDL2); assay: compounds binding chordin-like 2 – biochemical, small-molecule microarray, 635 nm fluorescence, primary screen (AID 1126); conditions: fluorescence 635 nm, higher = more signal;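 also: printed compound slides probed with Chrdl2 protein at 4 µg/mL for 1 h at 4 C; score merges 667 nm emission intensity with signal to noise over three replicate slides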
[8] = target: Concanavalin-A (Canavalia ensiformis) (UniProt P02866); assay: compounds binding concanavalin A lectin – biochemical, small-molecule microarray, Alexa647 label, 635 nm, artefact control for SMM control protein annotation, primary screen (AID 1127); conditions: ConA-A647 binding fluorescence, higher = more signal;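 also: z combines 667 nm emission intensity with signal-to-noise across three replicate slides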
Sequence of Concanavalin-A (Canavalia ensiformis) (P02866 whole entry, looked up): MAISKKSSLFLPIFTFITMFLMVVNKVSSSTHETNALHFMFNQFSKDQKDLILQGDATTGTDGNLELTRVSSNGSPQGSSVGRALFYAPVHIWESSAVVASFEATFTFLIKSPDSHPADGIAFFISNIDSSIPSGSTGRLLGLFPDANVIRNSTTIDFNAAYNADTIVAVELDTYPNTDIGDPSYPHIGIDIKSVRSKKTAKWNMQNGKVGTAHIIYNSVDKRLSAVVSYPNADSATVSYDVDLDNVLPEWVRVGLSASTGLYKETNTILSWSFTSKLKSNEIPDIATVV

Sequence of Albumin (Bos taurus) (P02769 whole entry, looked up): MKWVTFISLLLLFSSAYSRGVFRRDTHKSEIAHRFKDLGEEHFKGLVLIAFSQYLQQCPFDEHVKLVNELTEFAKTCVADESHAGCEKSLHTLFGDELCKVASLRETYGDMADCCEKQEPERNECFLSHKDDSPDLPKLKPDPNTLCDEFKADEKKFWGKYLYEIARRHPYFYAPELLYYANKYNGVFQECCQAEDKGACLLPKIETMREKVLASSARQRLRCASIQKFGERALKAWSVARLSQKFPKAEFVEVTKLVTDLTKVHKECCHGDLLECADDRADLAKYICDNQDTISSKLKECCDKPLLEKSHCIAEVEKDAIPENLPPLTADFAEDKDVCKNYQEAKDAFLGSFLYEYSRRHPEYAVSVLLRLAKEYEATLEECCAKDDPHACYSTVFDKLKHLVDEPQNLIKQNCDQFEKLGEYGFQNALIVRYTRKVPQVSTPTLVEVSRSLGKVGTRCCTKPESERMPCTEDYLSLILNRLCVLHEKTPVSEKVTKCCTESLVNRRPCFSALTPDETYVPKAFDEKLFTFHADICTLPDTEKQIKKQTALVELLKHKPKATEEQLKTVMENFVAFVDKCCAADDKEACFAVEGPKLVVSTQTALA

Structure (SMILES) | composite z-score (Albumin (Bos taurus)) | composite Z-score [1] | composite z-score [2] | composite z-score [3] | composite z-score [4] | composite z-score [5] | composite z-score [6] | composite z-score (Sam68 (KHDRBS1)) | composite z-score [7] | composite z-score [8]
[N-]=[N+]=NCc1ccccc1C[C@]1(C(=O)NCC(O)CO)COC(c2ccc(OCCCO)cc2)=N1 (stereo not given in full) | 1.03 | 0.621 (inactive) | 0.0566 | 0.446 | 0.8 | 3.3 | 1.38 | 1.12 | -1.37 | 0.954
Cc1ccc(F)cc1S(=O)(=O)N[C@@H]1CCN(Cc2ccc(C(F)(F)F)cc2)C1 | -0.973 | 0.512 (inactive) | -0.159 | -0.173 | -0.171 | 0.0774 | 0.242 | 0.144 | 0.509 | -0.628
CC1CC/C=C\[C@H]2OC34C=CCN(CCN5CCOCC5)C(=O)[C@H]3N(CCCCCO)C(=O)[C@@H]4C2C(=O)O1 (stereo not given in full) | -1.19 | 0.905 (inactive) | -0.178 | -0.175 | 0.899 | -0.471 | -0.653 | -1.25 | -0.191 | -0.233
NC(=O)NCC#Cc1ccc2c(c1)[C@]1(C(=O)N2)[C@H](c2ccccc2OCCO)N2[C@H](c3ccccc3)[C@H](c3ccccc3)OC(=O)[C@H]2[C@@H]1C(=O)N1CCCCCCC1 | 0.0389 | 4.09 (inactive) | 1.72 | 0.813 | 0.951 | 3.72 | 1.86 | 1.29 | 1.05 | 1.11
Cc1ccc(S(=O)(=O)N2CC(C(=O)O)=CCC2c2ccccc2)cc1 (stereo not given) | 0.465 | 0.0578 (inactive) | -0.287 | -0.106 | 0.881 | 1.21 | 0.671 | 0.503 | -1.74 | 0.0782
C=CCC(OC(C)=O)[C@@H]1[C@@H](N(Cc2cc3ccccc3o2)C(=O)c2cccc3ccccc23)c2cc(OCCCO)ccc2N1C(=O)Cc1ccc2ccccc2c1 (stereo not given in full) | 0.398 | 0.182 (inactive) | 0.0496 | -0.0928 | 0.0704 | 0.256 | 0.0592 | -0.301 | 0.16 | 0.106
CC(C)(C)OC(=O)CC[C@@]1(C(=O)NCC(O)CO)N=C(c2ccc(OCCCO)cc2)O[C@@H]1c1ccccc1 (stereo not given in full) | 1.01 | 0.595 (inactive) | 0.178 | -0.0896 | 0.892 | 3.67 | 1.34 | 0.965 | -1.65 | 0.537
O=C1O[C@H](c2ccccc2)[C@H](c2ccccc2)N2[C@H]1[C@@H](C(=O)Nc1nc3ccccc3s1)[C@]1(C(=O)Nc3ccc(C#CC4=CCCCC4)cc31)[C@H]2c1ccc(OCCO)cc1 | 0.897 | -0.495 (inactive) | 0.225 | -0.0144 | 0.761 | 2.68 | 0.596 | 1.3 | 0.448 | 1.12
COCCOC(=O)N1C(=O)[C@@]2(c3cc(C#CC4=CCCCC4)ccc31)[C@H](C(=O)N1CCN(c3ncccn3)CC1)[C@H]1C(=O)O[C@H](c3ccccc3)[C@H](c3ccccc3)N1[C@@H]2c1ccc(OCCO)cc1 | 0.565 | -0.274 (inactive) | -0.0345 | 0.108 | 0.278 | 0.676 | 0.358 | 1.17 | 0.926 | 1.04
CCCNC(=O)[C@@]1(C)c2ccccc2C(=O)N(Cc2ccc(OC(F)(F)F)cc2)[C@H]1c1ccc(CO)cc1 | 0.132 | 2.11 (inactive) | -0.0397 | -0.0035 | 0.267 | -0.517 | 0.727 | 0.565 | -0.602 | 0.949
C=CCC(OC(C)=O)[C@@H]1[C@@H](N(Cc2ccc(-c3ccccc3)cc2)C(=O)c2ccc(C)cc2)c2cc(OCCCO)ccc2N1C(=O)c1ccc2ccccc2n1 (stereo not given in full) | -0.361 | -0.181 (inactive) | 0.246 | -0.0134 | 0.0144 | 0.249 | -0.446 | -0.44 | 0.0539 | -1.78
